Data on 89 compounds can be found in PubChem BioAssay AID1645855 (Buhrlage Lab, Dana-Farber Cancer Institute and Novartis …, 2021).

Screen size: about 47,000 compounds; about 3,100 (6.6%) were called active. Cut-off read from the data, not from the text of the source: active = inhibition above about 30%; inactive = the rest. What follows is part of a selection rich in actives, with near analogues and random picks from the rest.

Ubiquitin carboxyl-terminal hydrolase 17-like protein 5 (Homo sapiens), sequence (A8MUK1 whole entry, looked up): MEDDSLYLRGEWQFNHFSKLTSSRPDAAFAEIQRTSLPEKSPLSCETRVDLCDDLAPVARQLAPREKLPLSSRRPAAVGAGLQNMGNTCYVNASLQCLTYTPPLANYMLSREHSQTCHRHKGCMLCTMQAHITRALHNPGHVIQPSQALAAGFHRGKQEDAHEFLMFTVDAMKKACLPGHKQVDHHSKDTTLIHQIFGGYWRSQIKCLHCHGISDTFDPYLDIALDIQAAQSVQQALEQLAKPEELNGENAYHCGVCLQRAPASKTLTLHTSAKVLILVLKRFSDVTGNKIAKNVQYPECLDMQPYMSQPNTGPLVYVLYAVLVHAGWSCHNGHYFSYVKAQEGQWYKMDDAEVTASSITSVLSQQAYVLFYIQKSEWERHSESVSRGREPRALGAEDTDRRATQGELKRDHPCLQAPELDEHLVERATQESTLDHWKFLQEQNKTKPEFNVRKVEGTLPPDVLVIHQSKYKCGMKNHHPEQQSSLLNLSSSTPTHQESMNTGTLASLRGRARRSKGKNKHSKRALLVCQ

The experiment has as its target Ubiquitin carboxyl-terminal hydrolase 17-like protein 5 (Homo sapiens) (UniProt A8MUK1). In words: blocks human USP17 ubiquitin-rhodamine cleavage (AID 1645855). The settings on record: purified USP17, Ub-rhodamine cleavage fluorescence, 3 h; at 50 µM; stronger effect = higher value.
For the compound `COC(=O)c1sc(-c2ccccc2)cc1NC(=O)c1ccc(C)cc1`, the inhibition (in general, the drop in the measured response relative to a control, in per cent) was 8.72% (inactive). For `COc1ccc(S(=O)(=O)Nc2ccc(-c3ccc(OC)nn3)cc2)cc1` the value was 14.6% (inactive). For `O=C(CSc1ncnc2nc[nH]c12)NC1CCCCC1` the value was -12.5% (inactive); for `Cc1ccc(Nc2nc(O)c(CC(=O)Nc3ccc(C(C)C)cc3)s2)cc1C`, 6.68% (inactive).

As to `Cc1nn(-c2ccccc2)c(C)c1S(=O)(=O)N1CCCCC1`, the inhibition was 3.01% (inactive). For `COc1cc(C(=O)Nc2ccc(-c3nc4cnccc4o3)cc2)cc(OC)c1OC`, the inhibition is -3.38% (inactive). Turning to `Cc1cccc(C2=NC3(CCN(CC(=O)Nc4ccccc4C)CC3)NC2=O)c1`, the inhibition was -42.3% (inactive). For `COc1cnc(-c2ccccn2)nc1Sc1ccc(Cl)cc1Cl` the value was -0.938% (inactive). For `COc1ccc(-c2noc(C3(c4ccccc4)CCOCC3)n2)cc1` the value was 19.3% (inactive); for `COc1ccc(CC(=O)Nc2ccc3c(c2)CN(C(=O)c2ccco2)CC3)cc1`, 46.1% (active); for `CC(C(=O)NCCCN1CCOCC1)C1CCN(C(=O)c2cc3ccccc3[nH]2)CC1` (centres undefined), -0.784% (inactive). For `Cc1ccccc1CNC(=O)C1CCN(c2cnc3nccnc3c2)CC1`, the inhibition is -13% (inactive).

In the case of `Cc1ccc(Cn2c(C)c(CNCCC3=CCCCC3)c(C(=O)O)c2C)cc1`, the inhibition is 7.92% (inactive). The figure for `Cc1cc(C)n(Cc2c(C(=O)NCc3ccc(F)cc3)noc2C)n1` is -5.62% (inactive); for `CCOC(=O)c1[nH]c2cc(OC)c(OC)cc2c1NC(=O)c1cc2cccc(OC)c2o1` it is -23.6% (inactive); for `Cn1c(=O)c2ncn(CC(=O)Nc3ccc(-c4nc5ccccc5o4)cc3)c2n(C)c1=O` it is 8.05% (inactive). As for `CN(CCc1ccccn1)C(=O)c1cc2c(=O)oc3ccccc3c2s1`, the inhibition is 14.5% (inactive). Consider `CC(C)(C)C(=O)Cn1c(=O)n(Cc2ccco2)c(=O)c2ccccc21`, for which the inhibition was -6.03% (inactive). For `CCOc1ccccc1NC(=O)Cc1cccs1`, the inhibition was 43.3% (active).

Take `Cc1ccc(NC(=O)Cc2sc(Nc3ccc(C)cc3)nc2O)cc1`: the inhibition was 58.2% (active).

Regarding `Cc1oc(-c2ccccc2Cl)cc1C(=O)Nc1ccc(F)cc1`, the inhibition was -7.25% (inactive).

For `COc1cc(OC)cc(C(=O)Nc2cccc(CCc3nc4ccc(C)cc4[nH]3)c2)c1`, the inhibition is 30.4% (active). As for `COc1cccc(NC(=O)N2C[C@H]3CN(C(C)C)CC[C@H]32)c1`, the inhibition is -122% (inactive). For `CS(=O)(=O)c1cnc(N2CCCCC2)nc1C1CCN(C(=O)CCc2ccco2)CC1` the value was 5.15% (inactive); for `O=C(COc1ccc2oc3c(c2c1)CCCC3)Nc1ccccn1`, 70.8% (active). For `CCn1c(SCc2cccc(C)c2)nnc1-c1cnccn1`, the inhibition was 10.7% (inactive). With `Cc1nn(C)c(C)c1CN(C(=O)Cn1cc(C(C)C)nn1)C1CC1`, the inhibition is -1.87% (inactive).

With `Cc1ccccc1-c1nc(-c2cn(CC(=O)Nc3ccccc3)cn2)no1`, the inhibition was 10% (inactive).

For `Cc1ccccc1NC(=O)Cc1csc2nc(-c3ccc(F)cc3)cn12`, the inhibition is 86% (active). For `COc1ccc2[nH]c(C)c(CCNC(=O)c3cccs3)c2c1` the value was 0.591% (inactive); for `O=S1(=O)c2ccccc2O[C@H]2CCN(c3ncccn3)CC[C@@H]2N1Cc1cccnc1`, -37.6% (inactive); for `O=C(CSc1cn[nH]n1)Nc1ccc(F)c(Cl)c1`, 0.831% (inactive).

On to `COc1ccc(CNC(=O)Cn2ncc3ccc(C)cc32)cc1`, for which the inhibition was 16.8% (inactive). The figure for `COc1ccc(C(NC(=O)CN(C)Cc2ccc3c(c2)OCO3)c2ccccc2)cc1` (centres undefined) is 35.3% (active); for `COc1cccc(C(=O)N2CCC(c3nc4ccncc4n3C)C2)c1` (centres undefined) it is 10% (inactive). For `CC1CCc2c(sc(NC(=O)c3cc(-c4ccccc4)nc4ccccc34)c2C(N)=O)C1` (centres undefined) the value was 4.55% (inactive); for `Cn1c(=O)c(N2CCC(C(=O)NCc3ccc(F)cc3)CC2)nc2cccnc21`, 16.8% (inactive); for `COc1nc(OC)nc(N2CCC(c3nc(C)cc(-c4ncc[nH]4)n3)CC2)n1`, -10.1% (inactive). In the case of `CC1=C(C(=O)Nc2ccccc2)C(c2cccs2)n2ncnc2N1` (centres undefined), the inhibition was -10.9% (inactive). The figure for `Cc1c(CN2CCOC(c3cncc(-c4ccccc4F)n3)C2)cnn1C` (centres undefined) is -0.212% (inactive); for `Cc1c(Cl)cccc1NC(=O)C(=O)c1cn(CC(=O)N2CCOCC2)c2ccccc12` it is -0.359% (inactive); for `COc1ccc(NS(=O)(=O)c2cc(NC(=O)CC(=O)c3ccc([N+](=O)[O-])cc3)ccc2C)cc1` it is 39.9% (active). Turning to `O=C(CN1C(=O)c2cccnc2Sc2ccccc21)Nc1ccc(F)cc1F`, the inhibition was -19.9% (inactive). For `Cc1c(C(=O)NC2CCCCC2)oc2ccccc12` the value was 0.0641% (inactive); for `O=C(COC(=O)c1ccc2[nH]c3c(c2c1)CCCC3)Nc1ccc(N2CCOCC2)cc1`, 31% (active).

As to `Cc1ccc(-n2c3c(c(=O)[nH]c2=O)CN(Cc2ccco2)CN3)cc1`, the inhibition is -9.75% (inactive). For `CC1(C)Cc2c(c(-c3ccco3)nc3sc4c(SCCCc5ccccc5)ncnc4c23)CO1`, the inhibition was 69.7% (active). For `O=C(NCc1cccnc1)[C@@H]1CC[C@@H]2[C@@H](CCN2c2ncc(F)cn2)O1` the value was -63.6% (inactive); for `COc1cc(NC(=O)c2noc3c2CCc2sccc2-3)cc(OC)c1`, 48.3% (active); for `O=C(OCc1ccccc1F)c1cc(-c2ccccc2)nc2ccccc12`, 7.27% (inactive).

Turning to `COc1ccc2nc3c(cc2c1)CN(Cc1ccccc1)C(=O)O3`, the inhibition was 18.5% (inactive). For `CC(C)C(=O)Nc1nc2ccc(CCC(=O)Nc3ccc(F)cc3)cc2s1` the value was 43.6% (active); for `O=C(C1CC1)N1CCc2cc(S(=O)(=O)NCCCN3CCN(Cc4ccccc4)CC3)ccc21`, -6.1% (inactive). For `COc1ccccc1-c1nc(-c2ccc(-n3cccn3)nc2)no1` the value was 2.48% (inactive); for `CCC(CC)C(=O)N1CCC(c2nc3c(nnn3Cc3ccccc3)c(=O)[nH]2)CC1`, 14.7% (inactive).

`COc1ccc(F)cc1-c1ccccc1CC1CNCCNC1=O` (centres undefined): the inhibition is -14.6% (inactive). For `Cc1ccc(NC(=O)C2CCCN(c3ncnc4onc(C)c34)C2)nc1` (centres undefined) the value was 0.0336% (inactive); for `CCOc1ccc(NC(=O)Cn2cc(C(=O)c3ccc(Cl)cc3)c(=O)c3cc(OC)ccc32)cc1`, 57.1% (active); for `Cc1cccc(N2CC(C)Cn3c2nc2c3c(=O)n(CC(=O)OCc3ccccc3)c(=O)n2C)c1` (centres undefined), -3.33% (inactive). `Nc1nc(N)nc(CN2C(=O)NC(Cc3ccccc3)(c3ccccc3)C2=O)n1` (centres undefined): the inhibition is -1.99% (inactive). The figure for `Cc1ccccc1CNC(=O)Cn1c(=O)ccn(Cc2ccc(F)cc2)c1=O` is 42.9% (active). The figure for `Cc1cccc(NC(=O)C2CN(S(C)(=O)=O)c3ccccc3O2)c1C` (centres undefined) is -4.9% (inactive). Consider `CCCc1cc(=O)oc2cc(OC(=O)C3CCN(C(=O)c4ccc(Cl)cc4)CC3)ccc12`, for which the inhibition is 10.2% (inactive).

In the case of `Cc1ccc(F)cc1NC(=O)CN(C)Cc1ccc2c(c1)OCO2`, the inhibition was 1.53% (inactive).

On to `Cc1ccc(-c2nnc(NC(=O)C(c3ccccc3)c3ccccc3)o2)c(C)c1`, for which the inhibition was 2.51% (inactive).

Regarding `COc1ccc(-c2cnc(SCCNC(=O)c3cccc(F)c3)[nH]2)cc1`, the inhibition is -3.6% (inactive).

As for `Cc1ccc(S(=O)(=O)N2Cc3ccccc3CN3C(=O)NC(=O)C3C2)cc1` (centres undefined), the inhibition was 4.38% (inactive).

Turning to `O=C(NCCc1c[nH]c2ccccc12)c1cc2cc(Cl)ccc2o1`, the inhibition was 23% (inactive). Turning to `CC(NC(=O)c1ccc2ncnc(N3CCOCC3)c2c1)c1ccccc1` (centres undefined), the inhibition was 9.89% (inactive). As to `Cc1ccc2cc(CNc3ccccc3)c(=O)n(CC(=O)Nc3ccccc3C)c2c1`, the inhibition was 84.2% (active). On to `COc1cc(Cn2cnc3c([nH]c4ccc(Br)cc43)c2=O)cc(OC)c1`, for which the inhibition is 26% (inactive). As to `Cc1ccc(-c2cc(C(F)F)n3ncc(C(=O)NCC(C)C)c3n2)cc1`, the inhibition is 36.6% (active). For `Cc1cc(-c2cncnc2-c2ccc(CNC(=O)Cc3ccccc3C)cc2)on1` the value was 18.8% (inactive). On to `Cc1cccc(-c2nnc3ccc(N4CCC(C(=O)NC(C)Cc5ccco5)CC4)nn23)c1` (centres undefined), for which the inhibition was 48.5% (active). In the case of `CCn1cc(S(=O)(=O)CC(=O)Nc2ccccc2C(F)(F)F)c2ccccc21`, the inhibition is -1.62% (inactive).

With `CCN1CCN(c2nc(F)c3c(c2F)S(=O)(=O)CCN3CC2CCCO2)CC1` (centres undefined), the inhibition is 16.6% (inactive). The figure for `CC(O)CNc1ncnc2c1oc1nc(C(C)C)c3c(c12)CCC3` (centres undefined) is 3.5% (inactive). The figure for `COc1cccc(-c2nnc(-c3ccccc3NS(=O)(=O)c3ccc(C)cc3)o2)c1` is 15.5% (inactive); for `CC1=C2C[C@@H]3C(CN4CCN(c5ccccn5)CC4)C(=O)O[C@@H]3C[C@@]2(C)CCC1` (some centres undefined) it is -3.81% (inactive); for `O=C(Cn1cnc2c(sc3ccccc32)c1=O)Nc1ccc2c(c1)OCCO2` it is 23.3% (inactive). On to `COCCNC(=O)C(Cc1ccccc1)N1Cc2ccccc2C1=O` (centres undefined), for which the inhibition is 4.85% (inactive). For `CNC(=O)c1cnc2scc(-c3ccccc3)n2c1=O` the value was 1.82% (inactive); for `O=C(COc1cccc2ccc(N3CCC(Cc4ccccc4)CC3)nc12)NCc1ccc(F)cc1`, 35.1% (active). With `O=C(NC1CC1)c1cccc(OCC2CCCN(C(=O)c3cc(F)ccc3F)C2)c1` (centres undefined), the inhibition was -3.72% (inactive).

As for `O=C(Cc1ccc(Cl)cc1)NCC(=O)Nc1nc2ccccc2[nH]1`, the inhibition is 53.7% (active).

On to `Cc1cccc(C)c1NS(=O)(=O)c1ccc(N2CCCC2=O)cc1`, for which the inhibition was -8.71% (inactive). For `CCOC(=O)c1cc2c(ccn2-c2ccc(F)cc2)n1Cc1ncc(C)c(OC)c1C` the value was -32% (inactive); for `O=C(CCc1nnc2n(CCc3ccccc3)c(=O)c3ccccc3n12)NCCN1CCCC1`, 13.7% (inactive).

For the compound `CC(CCc1ccccc1)NC(=O)COC(=O)c1ccc2[nH]c3c(c2c1)CCCC3` (centres undefined), the inhibition was 15.2% (inactive).
